Test results: PubChem BioAssay AID2685 (National Center for Advancing Translational Sciences (NCATS), 2010)
The whole screen tested about 320,000 compounds, of which about 2,100 (0.66%) were called active. About 53% were inconclusive and are not listed. Calls follow the shape of the dose curve; as a rule, active = well fitted inhibition curve with a large enough effect in the signal ratio, with a control signal flat (not every such curve was filed as active); inconclusive = small, poorly fitted or top-dose-only effect, or effect the other way, or a change in a side signal; inactive = flat fitted curve, though single readings scatter; the % refers to the signal ratio. The list comes from a sample in which actives are over-represented; it also holds similar structures and randomly drawn compounds.

Assay: qHTS Assay for Lipid Storage Modulators in Drosophila S3 Cells;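 as to cell number change: cells counted by Cell Tracker Red CMTPX staining in the red channel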; as to lipid storage change, negative = inhibition: % is scaled to controls: 0 for no effect and ±100 for the full control effect
Settings: BODIPY lipid droplet fluorescence, 18-24 h, cells fed with added oleic acid; cell number change: measured here: cell count max response; series mostly up to 46.1 µM; lipid storage change, negative = inhibition: at the top concentration
In short: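 Laser-scanning cytometry quantifies lipid droplet accumulation (500–530 nm total intensity; droplet/cell object ratio) in oleic acid-fed (400 uM added) Drosophila S3 cells treated with a concentration series. 20 uM Triacsin C defined 100% inhibition.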
Potency is read from the fitted curve at half-maximal effect.

| SMILES | lipid storage change, negative = inhibition | cell number change [%] | Potency | outcome |
| --- | --- | --- | --- | --- |
| O=C1C=CC(=O)N1Cc1ccccc1 |  | -23.7 | 4.11 µM (active) |  |
| COc1ccc(Br)cc1/C=N/n1c(C)nc2ccccc2c1=O |  | -4.17 | 3.66 µM (active) |  |
| CCOC(=O)CC1=NS(=O)(=O)c2ccccc2N1 | -1.16% (inactive) | 8.13 |  |  |
| O=C(Nc1nnc(-c2ccccc2)s1)c1cccc(S(=O)(=O)N2CCOCC2)c1 |  | -9.5 |  | inactive |
| O=C(NCc1ccc(Cl)cc1)N1CCN(S(=O)(=O)c2ccccc2)CC1 | -6.54% (inactive) | 17.1 |  |  |
| CCOC(=O)c1cc(=O)c2c([N+](=O)[O-])ccc(OC)c2o1 | -7.08% (inactive) | -14.1 |  |  |
| O=C(NC(Cc1ccccc1)C(=O)O)/C(=C/c1ccccc1)NC(=O)c1ccccc1 (centres undefined) | -12.2% (inactive) | -7.82 |  |  |
| CN(C)S(=O)(=O)c1ccc(C(=O)NCCOc2ccccc2)cc1 | -16.1% (inactive) | -3.57 |  |  |
| CN1CCN(C(=O)CCCN2C(=O)/C(=C/c3ccccc3)SC2=S)CC1 |  | 3.91 | 8.2 µM (active) |  |
| Nc1c(C(=O)NCCc2ccccc2)nnn1Cc1ccc(Br)cc1F | 6.34% (inactive) | 2.88 |  |  |
| Cn1c(SCC(=O)Nc2nccs2)nnc1-c1ccco1 |  | 19.7 |  | inactive |
| CCCN(CC1CC1)C(=O)COC(=O)c1[nH]c(C)c(C(=O)OCC)c1C |  | -17.3 |  | inactive |
| O=C1CCCC2(O)C1C(c1cccc(Br)c1)NC(=O)N2Cc1ccccc1 (centres undefined) | -9.4% (inactive) | 1.15 |  |  |
| Cc1cccc(C)c1NC(=O)CNC(=O)C1CCCN(C(=O)c2ccc(Cl)cc2)C1 (centres undefined) |  | 1.48 |  | inactive |
| COCCSc1nnc(NC(=O)C(C)(C)C)s1 |  | -0.0656 |  | inactive |
| CC(C)CCNC(=O)C(C)N(Cc1ccc(F)cc1)C(=O)c1ccc(CN2CCOCC2)o1 (centres undefined) | -9.87% (inactive) | -9.3 |  |  |
| COC(=O)CCCCCN1C(=O)NC(c2ccccc2)C(C(=O)OCc2ccccc2)=C1C (centres undefined) | 13.9% (inactive) | 10 |  |  |
| CCc1ccc(C(=O)C(C)OC(=O)Cc2n[nH]c(=O)c3ccccc23)cc1 (centres undefined) |  | -26.4 | 13 µM (active) |  |
| CC1CC(=O)Nc2ccccc2N1C(=O)CSc1ncnc2sccc12 (centres undefined) | 6.7% (inactive) | 0.129 |  |  |
| O=C1CC(N2CCN(c3ccccc3)CC2)C(=O)N1CCc1ccccc1 (centres undefined) | 11.9% (inactive) | 0.673 |  |  |
| Cc1c(C(=O)NCc2cccnc2)oc2ccc(S(=O)(=O)N3CCCCCC3)cc12 |  |  |  | inactive |
| Cc1ccc(C(=O)c2c(NC(=O)c3cccnc3)sc3c2CCCC3)cc1 | -14% (inactive) | 17.7 |  |  |
| O=C(CCCCCn1c(=S)[nH]c2ccc(N3CCOCC3)cc2c1=O)NCCc1ccccc1 | -1.13% (inactive) | -6.4 |  |  |

| SMILES | lipid storage change, negative = inhibition | cell number change [%] | Potency | outcome |
| --- | --- | --- | --- | --- |
| Cc1ccc(C(CNC(=O)Nc2cccc(C)c2)N2CCN(C)CC2)cc1 (centres undefined) | -6.58% (inactive) | -5.52 |  |  |
| CCc1ccc(NC(=O)NCC2CCN(Cc3cccc(Cl)c3)CC2)cc1 |  | -23.4 |  | inactive |
| CCn1c(SCC(=O)NC2CCCC2)nnc1-c1c[nH]c2ccccc12 |  | 30 |  | inactive |
| COCC(C)NC(=O)CCc1nnc(C2(c3ccc(Cl)cc3)CCC2)o1 (centres undefined) | -11.8% (inactive) | 7.22 |  |  |
| Cc1nc(C)c(C(=O)NCCC(c2ccccc2)c2ccccc2)o1 | -5.08% (inactive) | -16.5 |  |  |
| CC(C(=O)NC1=NCCS1)N1C(=O)c2ccccc2C1=O (centres undefined) | 4.57% (inactive) | -6.04 |  |  |
| Cc1ccc(-n2c(O)c(/C=N/n3cnnc3)c3ccccc3c2=O)cc1 |  | 9.27 |  | inactive |
| CC(=O)Nc1ccc(S(=O)(=O)Nc2cccc(-c3ccc4nncn4n3)c2)cc1 |  | -19.1 | 0.731 µM (active) |  |
| O=C1/C(=C/c2cccs2)SC(=S)N1CCCC(=O)N(CCO)c1ccccc1 | -14.3% (inactive) | 6.09 |  |  |
| Cc1c(N)cccc1N | 6.46% (inactive) | 16.6 |  |  |
| O=C(CNC(=O)c1ccco1)OCC(=O)c1ccc(Cl)cc1 |  | 3.11 |  | inactive |
| CCCS(=O)(=O)N1CCN(CCCc2ccccc2)CC1 | 9.48% (inactive) | 6.21 |  |  |
| CCOc1ccc(C(C)=O)cc1CN1C(=O)NC2(CCCCCC2)C1=O |  | 3.15 | 0.13 µM (active) |  |
| CCOc1cccc2cc(C(=O)N3CC(C)OC(C)C3)c(=O)oc12 (centres undefined) | 0.754% (inactive) | -8.03 |  |  |
| CCCC(=O)Nc1cccc(Oc2ccc3c(c2)C(=O)NC3=O)c1 |  | -28.1 | 1.46 µM (active) |  |
| O=C1c2ccccc2C(=O)C1c1ccccn1 | 1.08% (inactive) | 7 |  |  |
| Cc1cc(C)c(OCC(=O)OCC(=O)NC2CCCCCCC2)c(C)c1 |  | 19.3 | 1.84 µM (active) |  |
| CCN(CC(=O)Nc1c(F)cccc1F)C(=O)c1ccc(S(=O)(=O)N2CCCC2)cc1 | 24.8% (inactive) | 23.3 |  |  |
| O=C(C1=C(O)C(=O)N(c2ncccn2)C1c1cccc(Cl)c1)c1ccco1 (centres undefined) |  | 5.29 | 6.51 µM (active) |  |
| Cc1ccc(C(=O)N2CCC(Cc3ccccc3)CC2)cc1[N+](=O)[O-] | 14.3% (inactive) | 4.11 |  |  |
| O=C(Cn1c2ccccc2c2nc3n(c(=O)c21)CCS3)Nc1ccccc1C(F)(F)F | -7.14% (inactive) | -11.3 |  |  |
| Nc1cc(C(=O)O)c(Oc2ccc(Cl)cc2Cl)cc1C(=O)O | -11.9% (inactive) | -11.5 |  |  |
